37 compounds from PubChem BioAssay (NCATS) can be followed below.

Records with an inconclusive call do not appear. A call without a number means that no potency is given here. The source made the active and inactive calls. Calls follow the shape of the dose curve; as a rule, active = well fitted inhibition curve with a large enough effect; inconclusive = small, poorly fitted or top-dose-only effect; inactive = no such curve, though single readings can be large or run the other way.

In test [1] the target is N-terminal Xaa-Pro-Lys N-methyltransferase 1 (Homo sapiens) (UniProt Q9BV86). Briefly: qHTS Assay for Inhibitors of N-terminal methyltransferase 1 (NTMT1): LOPAC validation of the NTMT1 SAHH-coupled ThioGlo3 Assay (AID 1347143).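 Also: SAH from peptide methylation measured as thiol fluorescence via SAHH coupling and ThioGlo3; nearly all actives have a fitted effect of over 70% in size.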 A digest of the protocol:
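Recombinant human NTMT1 (125nM) was pre-incubated 1 min at room temperature with compounds over a concentration range, then a mix of 100uM SAM, 10uM SAHH and 15uM ThioGlo3 (concentrations in added reagent) was added. ThioGlo3 fluorescence (ex 340/em 450nm) after 30 min was normalized to the initial reading.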

The test system of test [2] is Zika virus NS2B-NS3 protease (unlinked). Briefly: Optimization of GU AMC qHTS for Zika virus inhibitors: Unlinked NS2B-NS3 protease assay (AID 1347151). Also: nearly all actives have a fitted effect of over 80% in size. A digest of the protocol: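 Noncovalent NS2B hydrophilic domain–NS3 protease complex (25 nM final) in 10 mM Tris-HCl pH 8.0, 0.01% Tween 20; AMC substrate, room temperature 15 min (~20% conversion); fluorescence change normalized, 4-parameter Hill fit.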
(Quantitative high-throughput screening tests each substance at several concentrations.)
Potency is read from the fitted curve at half-maximal effect.

Sequence of N-terminal Xaa-Pro-Lys N-methyltransferase 1 (Homo sapiens) (Q9BV86 whole entry, looked up): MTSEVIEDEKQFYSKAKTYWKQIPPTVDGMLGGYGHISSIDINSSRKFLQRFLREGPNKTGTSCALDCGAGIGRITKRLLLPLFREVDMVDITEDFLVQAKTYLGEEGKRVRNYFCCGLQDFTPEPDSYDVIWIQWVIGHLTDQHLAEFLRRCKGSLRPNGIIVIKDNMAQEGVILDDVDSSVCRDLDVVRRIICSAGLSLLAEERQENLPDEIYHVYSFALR

As for `CCCN1C[C@H](CSC)C[C@@H]2c3cccc4[nH]cc(c34)C[C@H]21`, the Potency entry in test [1] and in test [2] was “inactive” throughout.
With `CCN(CC)CC(=O)Nc1c(C)cccc1C`, the Potency entry in test [1] and in test [2] was “inactive” throughout.
For the compound `O=c1[nH]c(=O)n([C@H]2C[C@H](O)[C@@H](CO)O2)cc1Br`, the Potency entry in test [1] and in test [2] was “inactive” each time.
In the case of `c1ccc2c(c1)CCCC2C1=NCCN1` (stereo not drawn), the Potency entry in test [1] and in test [2] was “inactive” each time.
With `CC(C)COCC(CN(Cc1ccccc1)c1ccccc1)N1CCCC1` (stereo not drawn), the Potency in test [1] was 50.1 µM (active). For the same compound, the Potency result in test [2] is “inactive”.
On the same counts, the results for `CC[N+](C)(C)c1cccc(O)c1` are “inactive” and “inactive”.
The like results for `Cc1ccc(/C(=C\CN2CCCC2)c2ccccn2)cc1` were, in that order, “inactive” and “inactive”.
Regarding `NC(Cc1ccc(Cl)cc1)C(=O)O` (stereo not drawn), the Potency entry in test [1] and in test [2] was “inactive” in each case.
Consider `CCCN(CCC)C(=O)C(CCC(=O)O)NC(=O)c1ccccc1` (stereo not drawn), for which the Potency entry in test [1] and in test [2] was “inactive” in each case.
On to `CCCN(CCC)CCc1cccc2c1CC(=O)N2`, for which the Potency entry in test [1] and in test [2] was “inactive” in each case.
As to `COCCc1ccc(OCC(O)CNC(C)C)cc1` (stereo not drawn), the Potency result in test [1] and in test [2] was “inactive” throughout.
Regarding `COC(=O)C1=C(C)NC(C)=C(C(=O)OCCN(C)Cc2ccccc2)C1c1cccc([N+](=O)[O-])c1` (stereo not drawn), the Potency result in test [1] and in test [2] was “inactive” each time.
With `CC(=O)OCC1=C(C(=O)O)N2C(=O)[C@@H](NC(=O)Cc3cccs3)[C@H]2SC1`, the Potency entry in test [1] and in test [2] was “inactive” throughout.
In the case of `CCC(=O)c1ccc2c(c1)N(CCCN(C)C)c1ccccc1S2`, the Potency in test [1] is 39.8 µM (active). Further, the Potency entry in test [2] is “inactive”.
On the same counts, the results for `C[N+](C)(C)CCOC(N)=O` are “inactive” and “inactive”.
The like results for `NC(=O)c1ncn([C@@H]2O[C@H](CO)[C@@H](O)[C@H]2O)c1O` were, in that order, “inactive” and “inactive”.
The like results for `c1cc(CN2CCCCC2)cc(OCCCNc2nc3ccccc3s2)c1` were, in that order, 22.4 µM (active) and “inactive”.
As to `COc1ccc(CCN(C)CCCC(C#N)(c2cc(OC)c(OC)c(OC)c2)C(C)C)cc1OC` (stereo not drawn), the Potency result in test [1] and in test [2] was “inactive” in each case.
For the compound `C[C@H](CS)C(=O)N1CCC[C@H]1C(=O)O`, the Potency entry in test [1] and in test [2] was “inactive” in each case.
In the case of `CC(=O)Nc1nnc(S(N)(=O)=O)s1`, the Potency result in test [1] and in test [2] was “inactive” in each case.
On to `CN(C)CCOC(=O)COc1ccc(Cl)cc1`, for which, in test [1], the Potency was 56.2 µM (active). Moreover, in test [2], the Potency entry was “inactive”.
On the same counts, the results for `C=CCc1ccccc1OCC(O)CNC(C)C` (stereo not drawn) are “inactive” and “inactive”.
On the same counts, the results for `CCOC(=O)C1=C(C)NC(C)=C(C(=O)OC)C1c1cccc(Cl)c1Cl` (stereo not drawn) are 56.2 µM (active) and 26.7 µM (active).
In the case of `CN(C)C(=O)Oc1cccc([N+](C)(C)C)c1`, the Potency result in test [1] and in test [2] was “inactive” each time.
On to `CCCC(C(=O)OCCN(CC)CC)(c1ccccc1)c1ccccc1`, for which the Potency result in test [1] and in test [2] was “inactive” in each case.
For the compound `Nc1c2c(nc3ccccc13)CCCC2O` (stereo not drawn), the Potency result in test [1] and in test [2] was “inactive” throughout.
Turning to `NC/C=C/C(=O)O`, the Potency result in test [1] and in test [2] was “inactive” each time.
Take `CC(C)(C)NCC(O)c1cc(O)cc(O)c1` (stereo not drawn): the Potency result in test [1] and in test [2] was “inactive” throughout.
With `CN(C)[C@@H]1C(=O)C(C(N)=O)=C(O)[C@@]2(O)C(=O)C3=C(O)c4c(O)ccc(Cl)c4[C@@H](O)[C@H]3C[C@@H]12`, the Potency in test [1] was 56.2 µM (active). In addition, in test [2], the Potency result was “inactive”.
The like results for `C[C@]12CCC(=O)C=C1CC[C@@H]1[C@@H]2C(=O)C[C@@]2(C)[C@H]1CC[C@]2(O)C(=O)CO` were, in that order, “inactive” and “inactive”.
On the same counts, the results for `CCCCNC(=O)NS(=O)(=O)c1ccc(C)cc1` are “inactive” and “inactive”.
On the same counts, the results for `COc1ccc([C@@H]2Sc3ccccc3N(CCN(C)C)C(=O)[C@@H]2OC(C)=O)cc1` are “inactive” and “inactive”.
Regarding `CN(C)C(=O)Oc1ccc[n+](C)c1`, the Potency entry in test [1] and in test [2] was “inactive” throughout.
As to `CN=C(NC#N)NCCSCc1nc[nH]c1C`, the Potency result in test [1] and in test [2] was “inactive” each time.
On to `NC(N)=NC(=O)Cc1c(Cl)cccc1Cl`, for which the Potency result in test [1] and in test [2] was “inactive” in each case.
As for `CO[C@@]1(NC(=O)CSCC#N)C(=O)N2C(C(=O)O)=C(CSc3nnnn3C)CS[C@@H]21`, the Potency result in test [1] and in test [2] was “inactive” throughout.
Consider `C[C@@H](O)[C@H]1C(=O)N2C(C(=O)O)=C(SCCN=CN)C[C@H]12`, for which the Potency result in test [1] was “inactive”.
